Screen size: about 400,000 compounds; about 2,100 (0.53%) were called active. Another 14% or so got no clear call; they are omitted. The rule behind the calls is not given here. Only a selection was taken, and actives are over-represented in it overall.
target: Ataxin-2 (Homo sapiens) (UniProt Q99700); assay: qHTS for Inhibitors of ATXN expression.; type: functional
Sequence (Q99700 whole entry): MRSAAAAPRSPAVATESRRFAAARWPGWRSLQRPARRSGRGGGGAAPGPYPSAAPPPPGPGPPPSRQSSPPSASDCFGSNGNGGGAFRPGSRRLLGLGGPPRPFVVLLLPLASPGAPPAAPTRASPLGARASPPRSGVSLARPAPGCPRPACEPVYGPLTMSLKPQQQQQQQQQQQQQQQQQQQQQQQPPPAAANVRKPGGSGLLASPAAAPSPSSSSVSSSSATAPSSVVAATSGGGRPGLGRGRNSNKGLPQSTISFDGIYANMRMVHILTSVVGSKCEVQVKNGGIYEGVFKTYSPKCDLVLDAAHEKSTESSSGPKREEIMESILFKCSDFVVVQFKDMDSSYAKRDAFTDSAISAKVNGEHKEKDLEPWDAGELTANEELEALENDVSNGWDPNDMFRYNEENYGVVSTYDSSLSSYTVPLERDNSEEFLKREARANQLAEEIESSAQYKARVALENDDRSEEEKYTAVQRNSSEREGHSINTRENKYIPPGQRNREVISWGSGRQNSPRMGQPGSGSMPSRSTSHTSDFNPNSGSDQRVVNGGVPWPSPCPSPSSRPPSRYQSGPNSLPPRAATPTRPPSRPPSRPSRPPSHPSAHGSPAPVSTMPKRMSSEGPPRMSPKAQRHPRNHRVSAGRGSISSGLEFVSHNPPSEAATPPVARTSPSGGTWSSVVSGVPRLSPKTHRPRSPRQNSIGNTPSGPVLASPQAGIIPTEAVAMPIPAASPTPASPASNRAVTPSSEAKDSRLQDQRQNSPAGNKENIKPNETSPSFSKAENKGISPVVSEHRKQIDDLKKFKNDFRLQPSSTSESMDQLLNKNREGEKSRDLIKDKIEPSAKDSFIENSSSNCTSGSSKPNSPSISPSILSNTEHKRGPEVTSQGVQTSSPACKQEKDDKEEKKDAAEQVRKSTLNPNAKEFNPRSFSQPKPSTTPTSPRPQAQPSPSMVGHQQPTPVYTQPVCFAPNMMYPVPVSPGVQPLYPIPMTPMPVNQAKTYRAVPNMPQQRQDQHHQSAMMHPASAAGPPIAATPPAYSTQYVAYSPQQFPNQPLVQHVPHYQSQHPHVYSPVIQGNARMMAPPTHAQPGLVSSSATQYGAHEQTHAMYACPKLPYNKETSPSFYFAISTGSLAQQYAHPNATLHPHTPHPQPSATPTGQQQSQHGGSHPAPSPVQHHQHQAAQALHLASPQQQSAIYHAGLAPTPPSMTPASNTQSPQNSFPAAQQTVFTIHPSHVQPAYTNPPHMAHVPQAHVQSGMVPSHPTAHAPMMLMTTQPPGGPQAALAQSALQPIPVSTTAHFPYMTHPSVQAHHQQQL

Structure (SMILES)	Potency
CCc1nnc(NC(=O)c2sc3nc4c(cc3c2N)CCCCCC4)s1	inactive
CCOC(=O)C1CCN(C(=O)C(C)Oc2ccc(Br)cc2)CC1 (centres undefined)	inactive
C#CCNC(=O)C[C@@H]1C[C@@]2(C(=O)OCC)CCCC=C2N(CCCCCCCC)C1=O	20 µM (active)
COC(=O)C1=CN(Cc2cccs2)C=C(C(=O)OC)C1c1ccc(OC)cc1OC	inactive
COc1cccc(-c2nc(SCC(=O)Nc3nc(-c4ccccc4)c(C)s3)nc(O)c2C#N)c1	inactive
CC(C)c1ccccc1NC(=O)CN1C(=O)c2cccc3cccc1c23	inactive
Cc1ccc(C)c(NC(=O)c2cc3ccccc3o2)c1	inactive
COC(=O)[C@]12CCCCC=C1N(Cc1cccc3ccccc13)C(=O)[C@H](CC(=O)N1CCN(C(=O)c3ccco3)CC1)C2	22.4 µM (active)
O=C(CSc1ccc(-c2cccs2)nn1)Nc1ccccc1F	inactive
Cc1cc(C(=O)N/N=C/c2cccnc2)c2ccccc2n1	inactive
CS(=O)(=O)c1sc2nc(-c3ccccc3)cc(-c3ccccc3)c2c1N	inactive
Cc1c(N=C2C=C(Br)C(=O)C(Br)=C2)c(=O)n(-c2ccccc2)n1C	inactive
COc1ccc(C2c3[nH]c4ccccc4c3CCN2CCCn2cccn2)c(C)c1C (centres undefined)	inactive
CCN1/C(=C/C=C/c2oc3ccc(-c4ccccc4)cc3[n+]2CC)Oc2ccc(-c3ccccc3)cc21	29.9 µM (active)
O=c1ccc2cc3c4c(c2o1)CCCN4CCC3	inactive
CC(C)N(C(=O)CS(=O)(=O)c1ccc(Cl)c(Cl)c1)C(C)C	inactive
O=C(CCn1cnc2onc(-c3ccc(F)cc3)c2c1=O)Nc1cccc(C(F)(F)F)c1	20 µM (active)
COCC(C)OC(=O)c1c(N)n(CCCN2CCOCC2)c2nc3ccccc3nc12 (centres undefined)	inactive
COc1cc(N(C(C)=O)c2ccc(O)cc2)c2ncccc2c1	inactive
CCn1nc(C(=O)Nc2nc(-c3ccccn3)cs2)c2ccccc2c1=O	31.6 µM (active)
O=S(=O)(c1ccc(S)nc1)N1CCCCCC1	inactive
O=C(CCC1CCCCC1)Nc1nncs1	inactive
COc1ccc2oc(=O)c(-c3cn4ccc(C)cc4n3)cc2c1	inactive
O=C(NNc1ccccc1)/C(=C\c1cccnc1)NC(=O)c1ccccc1	inactive
COc1cc(NC(=O)c2oc3ccccc3c2C)ccc1NC(=O)c1ccco1	inactive

Structure (SMILES)	Potency
CSc1nc(C(=O)NCc2nc(-c3cccc(NC(=O)c4ccccn4)c3)oc2C)cs1	inactive
CC(=O)/C(C#N)=C1\NC(=O)C(Cc2ccccc2C)S1 (centres undefined)	inactive
O=C(c1ccc(Cl)cc1)C1CCN(C(=O)c2ccccc2F)CC1	inactive
COc1ccc(/C=C2\SC(=S)N(CCCC(=O)Nc3cc(C)on3)C2=O)cc1OC	inactive
CCC(=O)Nc1cc2nc(O)cc(C)c2cc1C	inactive
Cc1c(Cl)cccc1-c1ccc(/C=C(\C#N)c2nc3ccccc3[nH]2)o1	inactive
N#CC1=C(N)Oc2cc(O)c(Cl)cc2C1c1ccccc1F (centres undefined)	inactive
CNc1ccc(N=Nc2cc[n+]([O-])cc2C)cc1C	28.2 µM (active)
CCCc1nc2ccc(C)cn2c1Cc1ccccc1OC	39.8 µM (active)
CCCCCCn1c(SCCOC)nc2c1c(=O)[nH]c(=O)n2C	inactive
Cc1c(-c2cccc(NC(=O)c3ccco3)c2)nc2ncccn12	inactive
Cc1ccc(S(=O)(=O)Nc2ccc3c(c2)CC(=O)N([C@H](C)CO)C[C@H](C)[C@H](CN(C)Cc2ccc4c(c2)OCO4)O3)cc1	35.5 µM (active)
Cc1ccc(C(=O)CC(=O)c2ccc(C)cc2O)cc1	inactive
Cc1ccc(Nc2nc(N)nc(CSc3nc4ccccc4s3)n2)cc1	39.8 µM (active)
C=CCOc1ccc(C2C(C(=O)c3ccco3)=C(O)C(=O)N2c2nnc(C)s2)cc1 (centres undefined)	inactive
O=C(Nc1ccccc1)Nc1cccc2nsnc12	inactive
O=c1c2sccc2nc(SCc2cc(=O)n3cc(Br)ccc3n2)n1Cc1ccccn1	inactive
Cc1ccc(-c2nc(N)sc2C)cc1	inactive
Cc1ccc(S(=O)(=O)Nc2nc3n(n2)C(c2ccccc2Cl)C=C(c2ccccc2)N3)cc1 (centres undefined)	inactive
O=C(c1cc2cc(Br)ccc2s1)N1CCOCC1	inactive
C=CCn1c(N)c(C(=O)OC(C)(C)C)c2nc3ccccc3nc21	inactive
CCCCCCCCNCCS(=O)(=O)NCc1ccccc1	31.6 µM (active)
C[C@H]1CCC[C@]2(C)C[C@H]3OC(=O)C(CN4CCCCCC4)[C@H]3C=C12 (some centres undefined)	39.8 µM (active)
O=C(C[n+]1ccccc1)NN=Cc1cc(Br)cc(Br)c1O	inactive
Cc1ccc(-c2ncns2)cc1	inactive

Structure (SMILES)	Potency
Cc1ccc(CNC(=O)c2cccc3c2C(=O)c2ccc(N4CCC(C)CC4)cc2S3(=O)=O)cc1	inactive
O=C(Cc1nc2ccccc2nc1O)c1ccccc1	inactive
COC(=O)C1CCN(C(c2cc(OC)c(OC)c(OC)c2)c2sc3nc(C)nn3c2O)CC1 (centres undefined)	inactive
Cc1cccn2c(=O)c3cc(C(=O)NCC4CCCO4)c(=N)n(C4CCCC4)c3nc12 (centres undefined)	inactive
COc1cccc2[nH]c(C(=O)NCCCN3CCCC3=O)cc12	inactive
CC(=O)n1c(/C=N/c2ccccc2)c(O)c2ccccc21	inactive
CN(C(=O)c1ccc(NC(=O)c2ccco2)cc1)c1ccccc1	7.08 µM (active)
Cc1nc(N2CCCCCC2)c2ccccc2n1	inactive
COc1ccc(-c2nnc(-c3ccccc3)o2)cc1OC	inactive
CCC(=O)Nc1cccc(C2=NN(c3ccccc3)C(c3ccc(OC)cc3)C2)c1 (centres undefined)	inactive
COc1ccc(C2=NN(c3ccc(C(=O)O)cc3)C(c3ccc(OC)c(OC)c3)C2)cc1 (centres undefined)	inactive
CCOC(=O)/C(=C\c1ccc(Cl)cc1)c1nc(O)c2c(C)c(C)sc2n1	39.8 µM (active)
COc1ccncc1-c1ccc(C2=CC(=O)CC(C)(C)C2=O)cc1	35.5 µM (active)
COc1ccc(C(=O)/C=C/c2cn(CC(O)CN(CC(C)C)CC(C)C)c3ccccc23)cc1 (centres undefined)	inactive
Cc1ccc(-n2c(Cl)c(Cl)nc(Cl)c2=O)cc1	4.74 µM (active)
Cc1ccc(CSc2nnc(SCC(=O)N/N=C/c3c[nH]c4ccccc34)s2)cc1	5.97 µM (active)
NSc1nc(N)c2nc(-c3ccccc3)c(-c3ccccc3)nc2n1	inactive
CC(=O)Oc1ccccc1C(=O)C=Cc1cccc([N+](=O)[O-])c1	39.8 µM (active)
O=C(Cc1ccc(Cl)cc1)N1CCc2ccccc2C1	inactive
N=C(NOC(=O)c1cnn(-c2ccccc2)c1C(F)(F)F)c1cc(C(F)(F)F)cc(C(F)(F)F)c1	inactive
NC(=S)NN=Cc1nccc2c(C(F)(F)C(F)(F)C(F)(F)F)cccc12	1 µM (active)
COc1ccccc1CNc1nc(NCc2ccc(C(C)C)cc2)c2sccc2n1	31.6 µM (active)
Cc1cc(C)c2sc(N(CCCN(C)C)C(=O)c3ccc(S(=O)(=O)N(C)Cc4ccccc4)cc3)nc2c1	39.8 µM (active)
CCn1cc(CN2CCCC(CNS(=O)(=O)c3cccc4cccnc34)C2)cn1 (centres undefined)	3.16 µM (active)
CC(=O)Nc1ccc(NC(=O)COC(=O)c2ccccn2)cc1	inactive

Structure (SMILES)	Potency
COc1ccccc1N1C(=O)C2C(C(=O)c3ccccc3)=NN(c3ccccc3OC)C2C1=O (centres undefined)	inactive
Cc1cc(C)n(CCC(=O)Nc2cccc(F)c2)n1	inactive
COCc1cc(O)nc(-c2ccc(C(F)(F)F)cc2)n1	inactive
CCc1ccc(C(=O)Cn2ccsc2=N)cc1	inactive
Cc1cc(Nc2cccc(Cl)c2)nc2ccc(NC(=O)COc3ccc(Cl)cc3)cc12	inactive
CCOc1cc(/C=C2\CCCc3c2nc2ccccc2c3C(=O)O)ccc1OC	inactive
CC(C)OC(=O)c1cc(NC(=S)Nc2ccc([N+](=O)[O-])cc2)cc(C(=O)OC(C)C)c1	44.7 µM (active)
CCN(CC)C(=O)COC(=O)c1cc(-c2ccco2)nc2ccccc12	inactive
CCOC(=O)N1CCN(C(=O)C2CCN(C(=O)c3ccccc3C)CC2)CC1	35.5 µM (active)
COc1cc(C(=O)NCCc2csc(-c3ccc(Cl)cc3)n2)cc(OC)c1OC	28.2 µM (active)
CCOc1ccc(Nc2nc(N)nc(CSC(=S)N3CCN(c4ccccc4)CC3)n2)cc1	inactive
COCCN=C(S)N1CCN(c2cccc(C(F)(F)F)c2)CC1	inactive
CCC(=O)c1cc2c(C)cc(=O)oc2c(C)c1O	inactive
COc1ccc(CC(=O)Nc2cccc(-c3nnc(-c4ccccc4)o3)c2)cc1OC	10 µM (active)
N#CC1=C(N)N2C(=C(C#N)C1c1cccc(Br)c1)Nc1ccccc12 (centres undefined)	inactive
Cc1ccc(C2N(C)C(=O)c3ccccc3N2C)cc1 (centres undefined)	inactive
CC(C)(C)N(NS(=O)(=O)c1ccc(F)cc1)c1ccccc1	inactive
Cc1ccc(-n2c(C)cc(C(=O)COc3cccnc3[N+](=O)[O-])c2C)cc1	inactive
CC1CCN(CCCNC(=O)c2cc3c(Cl)nc4ccccc4c3s2)CC1	39.8 µM (active)
CC1=CC(C)(C)N2C(=O)/C(=N/c3ccc(O)cc3)c3cccc1c32	31.6 µM (active)
CCOC(=O)Cc1c(C)c2c(O)cc(O)cc2oc1=O	inactive
CCOCCCn1c(=N)c(C(=O)NC2CCCC2)cc2c(=O)n3cccc(C)c3nc21	inactive
CCN(CC)C(=O)c1cc(-c2ccc3c(c2)OCO3)on1	inactive
CCCN1CNc2c(c(=O)[nH]c(=S)n2CCc2ccccc2)C1	inactive

From ChEMBL document CHEMBL1201862, “PubChem BioAssay data set” (2004)
